# Measured values: the supplement of paper PMC6555819
# How the values were obtained:
# Assay in all cases: PBM binding z-score (relative to random genomic background probes); higher = stronger binding; sequences stand for … in GC…GCGATTGACAGCGTAGAATGAAGG
# [1] = test system: FXR:RXRa (NR concentration 270 nM, RXRa partner concentration 90 nM)
# How it was run: (§1)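 On custom Agilent 4×180K arrays, double-stranded probes with 34-nt variable regions carried direct-repeat seeds, single-nucleotide variants, half-site ablations or random human genomic background. Ligand-free nuclear receptor dimers were applied for 1 h, and binding was read with antibodies against each partner (one per run). Binding z-scores come from regression-normalized fluorescence, with the random background probes as reference.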
# [2] = test system: LXRa:RXRa (NR concentration 270 nM, RXRa partner concentration 90 nM)
# How it was run: as §1
# [3] = test system: LXRa homodimer (NR concentration 270 nM)
# How it was run: as §1
# [4] = test system: LXRb:RXRa (NR concentration 270 nM, RXRa partner concentration 90 nM)
# How it was run: as §1
# [5] = test system: LXRb homodimer (NR concentration 270 nM)
# How it was run: as §1
# [6] = test system: PPARa:RXRa (NR concentration 270 nM, RXRa partner concentration 90 nM)
# How it was run: as §1
# [7] = test system: PPARg:RXRa (NR concentration 180 nM, RXRa partner concentration 90 nM)
# How it was run: as §1
# [8] = test system: PPARg:RXRa 270nM:90nM, anti-RXR (NR concentration 270 nM, RXRa partner concentration 90 nM)
# How it was run: as §1
# [9] = test system: PPARg:RXRa 30nM:10nM, anti-RXR (NR concentration 30 nM, RXRa partner concentration 10 nM)
# How it was run: as §1
# [10] = test system: PPARg:RXRa 90nM:30nM, anti-RXR (NR concentration 90 nM, RXRa partner concentration 30 nM)
# How it was run: as §1
# [11] = test system: PPARg:RXRa DBDmut IVT, anti-RXR (DBD mutation: RXRa K156A/R161A, NR concentration 270 nM, RXRa partner concentration 90 nM)
# How it was run: as §1
# [12] = test system: PPARg:RXRa IVT, anti-PPARg (NR concentration 270 nM, RXRa partner concentration 90 nM)
# How it was run: as §1
# [13] = test system: PPARg DBDmut:RXRa IVT, anti-PPARg (DBD mutation: PPARg1 K132A/R137A, NR concentration 270 nM, RXRa partner concentration 90 nM)
# How it was run: as §1
# [14] = test system: PPARg DBDmut IVT, anti-PPARg (DBD mutation: PPARg1 K132A/R137A, NR concentration 270 nM)
# How it was run: as §1
# [15] = test system: PPARg homodimer (NR concentration 180 nM)
# How it was run: as §1
# [16] = test system: PXR:RXRa (NR concentration 270 nM, RXRa partner concentration 90 nM)
# How it was run: as §1
# [17] = test system: PXR homodimer (NR concentration 270 nM)
# How it was run: as §1
# [18] = test system: RARa:RXR (NR concentration 270 nM, RXRa partner concentration 90 nM)
# How it was run: as §1
# [19] = test system: RARa homodimer (NR concentration 270 nM)
# How it was run: as §1
# [20] = test system: RARb:RXRa (NR concentration 270 nM, RXRa partner concentration 90 nM)
# How it was run: as §1
Sequence,PBM binding z-score [1],PBM binding z-score [2],PBM binding z-score [3],PBM binding z-score [4],PBM binding z-score [5],PBM binding z-score [6],PBM binding z-score [7],PBM binding z-score [8],PBM binding z-score [9],PBM binding z-score [10],PBM binding z-score [11],PBM binding z-score [12],PBM binding z-score [13],PBM binding z-score [14],PBM binding z-score [15],PBM binding z-score [16],PBM binding z-score [17],PBM binding z-score [18],PBM binding z-score [19],PBM binding z-score [20]
TCTAGTTAGTCAAAGGTCACACACTCGAAATGCG,5.6,5.78,4.78,5.34,1.76,5.98,8,7.8,6.86,8.1,2.7,4.43,1.17,3.06,5.38,5.63,2.01,6.72,3.05,4.74
TCTTGTGGATCAAAGGTTAAGAAAGCCGAAGCCT,1.78,1.88,0.101,2.08,0.0498,4.58,7.94,7.64,7.24,8.31,1.84,3.48,0.81,-0.181,1.3,1.98,-0.205,2.8,0.693,1.82
ATCTCTAGGTAAAGATAGTTAAGTGAATGCAAAT,-0.0331,0.0561,-0.0773,0.142,0.643,-0.0582,0.771,0.421,0.415,0.236,1.79,1.42,0.229,1.6,0.449,-0.33,0.0795,-0.0694,0.927,-0.0166
CCTACTAGGTCATGGTCAGCTAATCTACAGTATG,3.8,2.57,0.658,2.06,0.291,4.33,6.76,5.84,3.38,4.97,7.3,7.42,2.12,1.91,2.59,1.5,0.291,2.45,0.932,3.92
CCAACTAGGTCACAGAGGTCAAAGTCCGTGCGTA,7.03,6.68,7.62,6.53,2.14,6.53,9.3,7.99,5.85,7.48,8.13,8.5,1.22,2.03,5.09,6.64,11.9,7.08,2.03,5.31
CCGACTGCGGCAAAGGTTACCATACTCAGTACGA,0.819,1.26,0.087,1.73,-0.464,2.59,2.8,4.2,2.28,4.38,0.233,0.732,0.0182,0.245,0.843,1.61,-0.16,2.57,0.118,1.82
TGTCAAAGTTCAAAGGTAACGTGAGTATCCACAC,6.92,6.79,4.59,4.91,1.54,5.99,8.97,7.93,6.04,7.73,0.486,4.72,1.71,2.12,3.33,5.78,3.67,6.92,0.948,5.15
CAGCCTAGGTCAGGGCGAGTATAGGAGGAACGTT,1.8,0.876,-0.437,0.505,-1.08,2.07,1.03,1.29,0.157,0.783,1.68,1.54,-1.19,-1.55,0.665,0.305,-0.665,1.11,-0.626,3.19
TCTTGTAGATCTAGCAGGTTAAGAAAGCCTGAGT,0.335,0.398,-0.285,0.453,-0.499,0.695,-0.571,1.22,2.48,1.86,1.5,0.0743,0.126,0.6,-0.214,0.527,0.101,0.57,0.175,0.0972
TCCAGTAGGTTAGTCGGGGCATTCAGCCAACATA,0.407,0.471,0.422,0.794,-0.477,1.38,0.45,2.08,2.7,2.41,3.62,3.02,-0.197,-0.452,0.925,0.439,0.18,0.346,0.0406,0.79
ATATGCAGGTTAAGGGTCATTCAGGTTGGTTCGC,5.08,4.8,3.05,4.56,1.17,5.84,9.18,7.85,8.36,8.7,3.94,5.19,0.744,1.06,2.9,5.48,1.82,6.03,1.71,3.6
TCATACAGGTGAAGGTAACTCAGGTACGCAGTCG,1.02,2.17,0.186,1.18,0.221,1.68,1.3,2.39,3.72,3.04,3.17,2.45,0.347,1.84,1.14,0.814,0.508,1.31,0.817,1.26
TCGAGTAGGTTGCCAATGGGGCATTCAGCTTTCT,-0.454,-0.408,-0.785,-0.313,-0.788,-0.0635,-0.86,0.227,0.337,0.314,0.771,0.26,-0.582,-1.2,-1.09,-0.544,-1.13,-0.717,-1.42,-0.201
CCGAGAAGGTTATGGGGCATTCAGGCAACGGTGA,1.63,1.52,0.000193,1.24,-0.242,2.89,1.15,1.75,-0.0865,0.883,0.959,1.38,-0.265,-0.895,1.08,0.668,0.111,1.54,-0.0567,2.08
ACAGGCAGGTGATGAAGGTAACTCAGGCTATCAT,-0.308,-0.138,-0.317,-0.214,-0.617,-0.126,0.575,-0.133,0.158,-0.0613,0.0324,0.0841,0.243,-0.423,-0.139,-0.235,0.0904,-0.0555,0.0189,0.121
